Bioassay records: PubChem, National Center for Advancing Translational Sciences (NCATS)
ALDH1A1 block: qHTS Assay for Inhibitors of Aldehyde Dehydrogenase 1 (ALDH1A1). Potency, µM (series often up to 75.3 µM), without a hit: at the highest dose activity, negative = inhibition, most hits filed as inhibitors. Purified ALDH1A1, NADH fluorescence, propionaldehyde substrate. AID 1030, 2008. 220,000 compounds, 7.3% hits;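 note: potency is the fitted concentration of half-maximal effect; plate controls were no enzyme wells and a reference inhibitor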
HPGD inh: qHTS Assay for Inhibitors of HPGD (15-Hydroxyprostaglandin Dehydrogenase) | 15-hydroxyprostaglandin dehydrogenase [NAD(+)] (Homo sapiens), P15428 | Potency, µM, for the others: top-dose activity change, negative = inhibition, hits mostly inhibitors | purified HPGD, NADH fluorescence kinetic, PGE2 substrate | 150,000 compounds, 4.3% hits | AID 894, 2007; note: potency is the fitted concentration of half-maximal effect
Target sequence (P15428 whole entry, looked up): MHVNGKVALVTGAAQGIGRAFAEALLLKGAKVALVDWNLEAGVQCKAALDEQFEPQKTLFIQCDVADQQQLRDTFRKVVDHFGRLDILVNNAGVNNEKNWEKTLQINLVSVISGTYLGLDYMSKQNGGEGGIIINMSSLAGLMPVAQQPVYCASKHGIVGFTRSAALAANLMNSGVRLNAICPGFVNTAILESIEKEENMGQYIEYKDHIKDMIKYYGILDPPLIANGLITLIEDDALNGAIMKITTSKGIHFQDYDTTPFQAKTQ
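20 nM HPGD preincubated 15 min at room temperature with compound in 50 mM Tris-HCl pH 8, 0.01% Tween 20. Started with 1 mM NAD+ and 30 uM prostaglandin E2; NADH fluorescence (360/450 nm) read 5 times over 30-s intervals, last minus first.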
IMPase inh: qHTS Assay for Identifying the Cell-Membrane Permeable IMPase Inhibitors. inhibition (IP1 accumulation), % at 46.1 µM. Inositol monophosphatase 1 (Rattus norvegicus), P97697. AID 901, 2007. 120,000 tested, under 10 active. CHO-M1 cells, IP1 accumulation, HTRF TR-FRET ratio; active = well fitted curve in the direction sought with a large enough effect in the signal ratio, not every such curve was filed as active; inconclusive = small, poorly fitted or top-dose-only effect, or a change in a side signal; inactive = no such curve, though single readings can be large or run the other way; the % refers to the signal ratio;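 note: cells stimulated with carbachol in lithium chloride buffer; plate controls were DMSO basal wells for no effect and reference inhibitor wells for full effect; higher means more IMPase inhibition seen as more IP1 and lower FRET ratio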
Target sequence (P97697 whole entry, looked up): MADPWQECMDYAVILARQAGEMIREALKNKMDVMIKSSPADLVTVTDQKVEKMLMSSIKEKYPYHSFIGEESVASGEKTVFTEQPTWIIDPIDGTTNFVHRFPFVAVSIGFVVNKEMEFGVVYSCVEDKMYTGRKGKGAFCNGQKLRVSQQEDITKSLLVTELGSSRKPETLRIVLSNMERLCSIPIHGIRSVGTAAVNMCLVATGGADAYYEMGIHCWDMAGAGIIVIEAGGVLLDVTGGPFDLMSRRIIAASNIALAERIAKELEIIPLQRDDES
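CHO-M1 cells (CHO stably expressing M1 receptor), compound up to 46 uM final, stimulated with carbachol (50 uM as added) in buffer with 50mM LiCl, pH 7.4, 30 min at 37C. Cytosolic IP1 read by TR-FRET; AC50 from Hill fits.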
* = called active by the depositor; [ ] = remark or other dose. A selection: hits, their analogues and other compounds. The true share with any hit is near 9%. Unless noted, calls come from the whole dose curve; as a rule, active = well fitted inhibition curve with a large enough effect (not every such curve was filed as active); inconclusive = small, poorly fitted or top-dose-only effect, or another doubt; inactive = no such curve, though single readings can be large or run the other way. Unless noted, % is set by controls: 0 for no effect and ±100 for the full control effect.

How did COc1ccc(C(=O)C2CCCN(S(=O)(=O)C(C)C)C2)c(C)c1 (stereo not given) do in these assays?
ALDH1A1 block: 10.2%

Results for O=C(CSCc1ccc(Cl)cc1)Nc1cccc(C(=O)Nc2ccccc2C(=O)O)c1 ?
ALDH1A1 block: -6.1%; HPGD inh: -18.9%; IMPase inh: 3.4

How did O=C(NCCc1ccccc1)c1nc(-c2cccs2)no1 do in these assays?
ALDH1A1 block: -5.1%

How did CCCC(C)NC(=O)COc1ccc(S(=O)(=O)N2CCCC2)cc1 (stereo not given) do in these assays?
ALDH1A1 block: -9.2%

What do the screens show for `O=C(Nc1nc(-c2ccccn2)cs1)c1cc(Cl)ccc1[N+](=O)[O-]`?
ALDH1A1 block: 10µM*

What do the screens show for `O=C(CCSCc1ccc(Cl)cc1)NCc1ccco1`?
ALDH1A1 block: 9.8%

How did CCOC(=O)c1c(NC(=O)c2cc(-c3ccc(Cl)s3)nc3ccccc23)sc(C(N)=O)c1C do in these assays?
ALDH1A1 block: 7.1%; HPGD inh: -5.5%; IMPase inh: -7.8

What do the screens show for `COc1ccc(/C=N/NC(=O)C2(C)NC(C)(C)Cc3ccccc32)cc1` (stereo not given)?
ALDH1A1 block: 1.8%

Results for c1ccc(N/N=C(\Cc2ncc[nH]2)c2ccccc2)cc1 ?
ALDH1A1 block: 7.08µM*

Results for Cc1cc(C)n(CCCN2C(=O)c3cccc4cccc(c34)C2=O)n1 ?
ALDH1A1 block: -5.1%

What do the screens show for `CC(C)OC(=O)CSc1nnc(-c2ccc(C(C)(C)C)cc2)n1N`?
ALDH1A1 block: 17.8µM*; HPGD inh: 17.8µM*; IMPase inh: -1.5

How did CCCOc1cccc(C2c3c(oc4ccccc4c3=O)C(=O)N2c2nncs2)c1 (stereo not given) do in these assays?
IMPase inh: -6.5

What do the screens show for `COc1ccc(CN2CCNC(=O)C2CC(=O)NCc2cnn(C)c2)cc1OC` (stereo not given)?
ALDH1A1 block: -8.9%

What do the screens show for `CCC(=O)c1ccc(CCCCCC(=O)O)s1`?
ALDH1A1 block: 10.1%; HPGD inh: -25.4%; IMPase inh: -14.1

What do the screens show for `S=C(Nc1ccccc1)N1CCN(C(=S)c2ccccc2)CC1`?
ALDH1A1 block: 12.6µM*

What do the screens show for `CCOC(=O)c1c(-c2ccc(Cl)cc2)c(C#N)c(=O)n(N)c1N`?
ALDH1A1 block: inconclusive; HPGD inh: inconclusive; IMPase inh: -2.4[1.84 µM]

Results for Cc1ccnc(SCc2cc(=O)c(OC(=O)c3ccc(Cl)c([N+](=O)[O-])c3)co2)n1 ?
ALDH1A1 block: 7.51µM*; HPGD inh: inconclusive

How did CN(C(=O)c1ccc2c(Cl)c3c(nc2c1)CCC3)c1ccccc1 do in these assays?
ALDH1A1 block: inconclusive; HPGD inh: 4.47µM*

Results for CCc1ccc(NC(=O)C2CC(=O)Nc3ncnn32)cc1 (stereo not given) ?
ALDH1A1 block: 25.1µM*; HPGD inh: -9.0%

What do the screens show for `COC(=O)c1c(NC(=O)CC2SC(N)=NC2=O)sc2c1CCC(C)C2` (stereo not given)?
ALDH1A1 block: 12.6µM*; HPGD inh: -2.0%

Results for COCCOC(=O)C1=C(C)N(Cc2ccccc2)C(=O)NC1c1ccc(OC)cc1 (stereo not given) ?
ALDH1A1 block: -1.3%; HPGD inh: -6.5%; IMPase inh: 4.9

How did CS(=O)(=O)NCCSCc1ccco1 do in these assays?
ALDH1A1 block: inconclusive; HPGD inh: 1.5%; IMPase inh: 5.7

What do the screens show for `COc1ccc(OC)c2c(=S)c3ccccc3[nH]c12`?
ALDH1A1 block: 1.58µM*; HPGD inh: 5.01µM*; IMPase inh: 31.3

Results for C/C(CCc1ccc2c(c1)OCO2)=N\N=C1\NC(=O)CC(C(=O)Nc2ccccc2F)S1 (stereo not given) ?
ALDH1A1 block: -0.2%

What do the screens show for `Cc1nnc(Nc2ccc(Cl)c(C(F)(F)F)c2)[nH]c1=O`?
ALDH1A1 block: -2.0%

How did C/C(=N\NC(=O)COc1ccccc1-c1ccccc1)c1cccnc1 do in these assays?
ALDH1A1 block: 14.1µM*

How did O=C(CCC1CCCCC1)NCc1ccccn1 do in these assays?
ALDH1A1 block: 4.1%; HPGD inh: 31.6µM*

What do the screens show for `CN(Cc1ccc(F)cc1)Cc1nc(-c2cnccn2)no1`?
ALDH1A1 block: 6.0%

Results for O=C1c2nc3ccccn3c2C(=O)N1Cc1ccccc1 ?
ALDH1A1 block: 17.8µM*; HPGD inh: inconclusive; IMPase inh: 7.6

What do the screens show for `O=C(c1ccco1)N1CCC[C@@]2(CCN(c3ncccn3)C2)C1`?
ALDH1A1 block: inconclusive; HPGD inh: -18.4%

Results for O=C(O)c1cccc(NC(=O)C2C3C=CC(C3)C2C(=O)O)c1 (stereo not given) ?
ALDH1A1 block: inconclusive; IMPase inh: -1.0

Results for Cc1ccc(C2CC(c3ccco3)=NN2S(C)(=O)=O)cc1 (stereo not given) ?
ALDH1A1 block: inconclusive; HPGD inh: -5.6%

How did Cc1cccc(-c2nc(CS(=O)CC(=O)N3CCCCC3)c(C)o2)c1 (stereo not given) do in these assays?
ALDH1A1 block: -0.4%; HPGD inh: -6.5%; IMPase inh: 0.0

What do the screens show for `CC1=C(C(=O)OCC(C)C)C(c2ccccc2Cl)NC(=O)N1C` (stereo not given)?
ALDH1A1 block: 20µM*; HPGD inh: -17.2%; IMPase inh: 6.8

How did CCOC(=O)C1=C(C)NC(=O)NC1c1c(OCC(=O)N2CCCCC2)ccc2ccccc12 (stereo not given) do in these assays?
ALDH1A1 block: -0.8%; HPGD inh: -11.3%; IMPase inh: 0.7

What do the screens show for `O=C(CNC(=S)N(Cc1ccccc1)Cc1ccccc1F)NCc1ccccc1`?
ALDH1A1 block: 10µM*

Results for Clc1ccc(C2C3=C(Nc4ncnn42)c2ccccc2CC3)cc1 (stereo not given) ?
ALDH1A1 block: -6.1%; HPGD inh: -17.9%; IMPase inh: 9.6

How did COC(=O)[C@@H]1CCCN1C(=O)[C@@H](C)CO do in these assays?
ALDH1A1 block: -3.7%[13.5 µM]

What do the screens show for `C=CCOc1c(Cl)cc(CNc2ccc(C)c(Cl)c2)cc1OC`?
ALDH1A1 block: -6.1%; HPGD inh: -13.4%; IMPase inh: 6.7

How did CC(C)Oc1cccc(C(=O)N2CCCC2)c1 do in these assays?
ALDH1A1 block: -1.0%

Results for N#CC(c1ccccn1)(c1ncc(C(F)(F)F)cc1Cl)N1CCOCC1 (stereo not given) ?
ALDH1A1 block: 8.0%; HPGD inh: -10.4%; IMPase inh: -6.7

Results for COCCNC(=O)c1ccc(CN2CCc3ccccc3C2)cc1 ?
ALDH1A1 block: 8.3%; HPGD inh: 14.1µM*

How did COC(OC)[C@@H](C)[C@H](OC)[C@@H](C)[C@H](OC)c1ccccc1 do in these assays?
ALDH1A1 block: -1.1%[13.5 µM]

Results for CCN(Cc1ccccc1)c1ccc(/C=N/N2CCOCC2)cc1 ?
ALDH1A1 block: 2.24µM*; HPGD inh: -15.9%

Results for CCN1CCN(Cc2nc3c(c(=O)n(C)c(=O)n3C)n2Cc2ccccc2Cl)CC1 ?
ALDH1A1 block: -0.3%; HPGD inh: -11.0%; IMPase inh: 8.9

How did COCCCNC(=O)/C=C/c1cccc(Cl)c1 do in these assays?
ALDH1A1 block: 0.9%; HPGD inh: 28.2µM*; IMPase inh: -1.9

What do the screens show for `Cc1ccc(S(=O)(=O)NCCNC(=O)c2ccccc2)cc1`?
ALDH1A1 block: -3.6%; HPGD inh: -4.0%; IMPase inh: 3.0

Results for O=C(NCc1ccccc1)N(Cc1nc2ccccc2c(=O)[nH]1)C1CCCC1 ?
ALDH1A1 block: inconclusive; HPGD inh: inconclusive; IMPase inh: 0.3
